Screening results: PubChem BioAssay, Center for Chemical Genomics, University of Michigan
Dicer processing: human Dicer pre-microRNA cleavage inhibition | Q9UPY3 | cat-ELCCA pre-miR-21 Dicer processing, chemiluminescence; stronger effect = higher value | z-score at 25 µM | hit rate 6% among 47,000; in the data active means z-score above about 3, passing the limit was not always enough;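 further: plate controls were vehicle for no effect and no enzyme for full effect; higher signal means more uncleaved substrate so more Dicer inhibition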
Target sequence (Q9UPY3 whole entry, looked up): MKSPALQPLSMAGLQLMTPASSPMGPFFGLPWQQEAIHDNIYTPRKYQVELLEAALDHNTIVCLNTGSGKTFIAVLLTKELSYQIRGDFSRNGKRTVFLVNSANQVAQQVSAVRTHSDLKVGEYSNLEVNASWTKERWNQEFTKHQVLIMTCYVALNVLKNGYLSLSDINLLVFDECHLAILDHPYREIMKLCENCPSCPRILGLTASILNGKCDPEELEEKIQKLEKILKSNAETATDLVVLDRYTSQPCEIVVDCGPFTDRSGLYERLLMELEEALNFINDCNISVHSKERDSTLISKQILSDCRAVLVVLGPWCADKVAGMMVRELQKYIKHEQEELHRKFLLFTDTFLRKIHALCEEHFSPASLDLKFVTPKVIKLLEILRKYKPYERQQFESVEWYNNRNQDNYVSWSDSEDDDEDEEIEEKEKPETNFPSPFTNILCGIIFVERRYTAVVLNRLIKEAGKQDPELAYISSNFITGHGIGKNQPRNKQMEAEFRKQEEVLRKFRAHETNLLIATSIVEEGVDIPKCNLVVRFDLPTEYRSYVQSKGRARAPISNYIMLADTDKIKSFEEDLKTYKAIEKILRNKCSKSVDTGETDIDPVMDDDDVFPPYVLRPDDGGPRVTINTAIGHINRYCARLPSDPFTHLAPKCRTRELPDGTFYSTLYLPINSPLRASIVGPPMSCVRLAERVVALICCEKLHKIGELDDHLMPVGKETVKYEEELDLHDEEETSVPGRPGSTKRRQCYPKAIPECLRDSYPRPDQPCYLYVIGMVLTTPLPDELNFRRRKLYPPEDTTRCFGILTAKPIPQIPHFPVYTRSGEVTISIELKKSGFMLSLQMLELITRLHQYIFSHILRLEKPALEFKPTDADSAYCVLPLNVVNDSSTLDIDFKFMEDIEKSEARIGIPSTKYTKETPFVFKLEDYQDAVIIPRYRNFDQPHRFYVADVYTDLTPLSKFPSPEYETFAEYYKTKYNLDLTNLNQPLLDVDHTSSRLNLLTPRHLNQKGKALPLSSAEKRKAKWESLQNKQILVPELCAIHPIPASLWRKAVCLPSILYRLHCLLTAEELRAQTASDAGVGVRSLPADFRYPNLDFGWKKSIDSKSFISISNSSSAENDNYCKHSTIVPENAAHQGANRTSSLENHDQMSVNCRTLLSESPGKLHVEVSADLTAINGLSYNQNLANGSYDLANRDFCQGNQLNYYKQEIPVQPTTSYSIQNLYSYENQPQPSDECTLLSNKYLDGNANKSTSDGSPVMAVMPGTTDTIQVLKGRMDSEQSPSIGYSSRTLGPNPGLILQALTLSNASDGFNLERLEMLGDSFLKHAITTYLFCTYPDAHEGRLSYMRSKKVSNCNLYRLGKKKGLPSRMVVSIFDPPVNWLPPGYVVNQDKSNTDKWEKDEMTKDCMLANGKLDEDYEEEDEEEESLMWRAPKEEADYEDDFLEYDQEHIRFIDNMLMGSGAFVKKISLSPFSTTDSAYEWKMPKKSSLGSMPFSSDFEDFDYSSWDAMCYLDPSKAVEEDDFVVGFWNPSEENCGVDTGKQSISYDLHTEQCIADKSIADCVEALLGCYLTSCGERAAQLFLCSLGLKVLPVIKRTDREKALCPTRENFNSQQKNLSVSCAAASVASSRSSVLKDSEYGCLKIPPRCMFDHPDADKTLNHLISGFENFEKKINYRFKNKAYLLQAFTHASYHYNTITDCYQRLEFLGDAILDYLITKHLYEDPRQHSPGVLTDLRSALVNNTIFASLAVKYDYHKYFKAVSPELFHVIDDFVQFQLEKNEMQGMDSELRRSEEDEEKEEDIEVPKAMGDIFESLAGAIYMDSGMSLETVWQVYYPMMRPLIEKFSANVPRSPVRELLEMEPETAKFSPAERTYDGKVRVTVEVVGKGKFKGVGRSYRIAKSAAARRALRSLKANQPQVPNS
* = called active by the depositor. This is one part of a sample in which hits are shown more often than they occur.

SMILES | Dicer processing
CCOC(=O)c1ccc(NC(=S)Nc2ncccc2C)cc1 | 0.21
CCOC(=O)c1c(-n2c(C)ccc2C)sc2c1CCCC2 | -1.88
O=c1oc(-c2ccc(Br)cc2)nc2scc(-c3cccs3)c12 | 0.83
Cc1ccc(C(=O)/C=C/Sc2ccccn2)cc1 | 0.72
CC(C)Oc1cc(O)c2c(=O)c(-c3ccc(O)cc3)coc2c1 | 1.66
Cc1ccc(C2/C(=C(\O)c3ccc(F)cc3)C(=O)C(=O)N2CCCN2CCOCC2)cc1 (stereo unspecified) | -1.25
Cc1cc(C)c2c(c1)-c1cc(C)nn1C(c1ccc3c(c1)OCO3)N2 (stereo unspecified) | 1.23
CC(=O)Nc1ccc(N2C(=O)C3CCCCC3C2=O)cc1Cl (stereo unspecified) | 1.29
CCCCSC1=C(C#N)C(=O)NC(c2ccc(OC)cc2OC)S1 (stereo unspecified) | 1.32
CCc1ccc(C(=O)/C=C/Sc2nc3ccc(C)cc3[nH]2)cc1 | 0.92
CC(C)(C)OC(=O)NC1CCN(c2ncc(C(F)(F)F)cc2Cl)CC1 | -1.11
FC(F)(F)c1csc(Nc2ccc(Cl)c(Cl)c2)n1 | 0.44
COc1ccccc1-c1coc2cc(OC(=O)c3cccs3)ccc2c1=O | 12.4
CC(O)c1ccccc1-c1ccccc1C(C)O (stereo unspecified) | -0.55
Cc1cc(F)ccc1S(=O)(=O)Nc1ccc2oc3c(c2c1)CC(C)CC3 (stereo unspecified) | 6.57*
COc1ccccc1C1CCN(c2ccc([N+](=O)[O-])c(OC)c2)CC1 | 3.44*
O=C(c1nc(SCc2ccc(Cl)cc2)n2ccccc12)C(F)(F)F | 1.35
CN(C)CCN1C(=O)C(=O)/C(=C(/O)c2ccccc2)C1c1ccc(Br)cc1 (stereo unspecified) | 0.89
CCOC(=O)C1CCN(c2ccccc2CN(Cc2ccccc2)S(=O)(=O)c2ccc(Cl)cc2)CC1 | -1.15
Cc1cc(C)c(C)c(S(=O)(=O)Nc2ccc3oc(=O)sc3c2)c1C | 4.27*
COC(=O)c1ccc(C2c3c(oc4ccccc4c3=O)C(=O)N2c2nnc(C(C)C)s2)cc1 (stereo unspecified) | 0.12
O=C(CCc1ccc(O)cc1)c1c(O)cc(O)cc1O | 3.59*
Cc1cccc(Cl)c1NC(=O)CC#N | 3.93*
O=C(Nc1nnc(Sc2ccnc3cc(Cl)ccc23)s1)c1sc2ccccc2c1Cl | -0.11
CC1(C)CC(=O)C2=C(C1)Nc1ccccc1NC2c1ccc([N+](=O)[O-])o1 (stereo unspecified) | -0.3
SMILES | Dicer processing
COc1cccc(C2=NN(S(C)(=O)=O)C(c3cn(-c4ccccc4)nc3-c3ccc(C)cc3)C2)c1 (stereo unspecified) | -1.01
O=C(CSc1nnnn1-c1ccccc1)Nc1cccc(F)c1 | 0.09
CCOC(=O)NNC(=S)Nc1ccc(Cl)cc1 | -1.9
CCOC(=O)c1nnn(-c2nonc2N)c1CN1CCCC(C)C1 (stereo unspecified) | 1.85
C=C1SC(Nc2ccccc2Cl)=NC1(CC)CC | -0.11
CCCC(CC(=O)O)(C(=O)O)c1ccccc1 (stereo unspecified) | -0.72
COCCN1CNc2c(c(=O)n(C)c(=O)n2C)C1 | 3.46*
CC(C)(C)c1ccc(S(=O)(=O)N(C(=O)c2cccnc2)c2ccc3oc(=O)sc3c2)cc1 | 4.56*
CSc1ccc(/C=N/Nc2ccc(Cl)cc2Cl)s1 | 5.18
CSC1=C(C#N)C(=O)NC(C)(C)S1 | 0.99
O=C(N=S1CCN(c2ncc(C(F)(F)F)cc2Cl)CC1)Nc1ccc(Cl)cc1 | -1.38
CC(C)c1ccc(S(=O)(=O)N(C(=O)c2ccncc2)c2ccc3oc(=O)sc3c2)cc1 | 0.05
CC1=CC(C)(C)N2C(=O)C(=O)c3cc(OC(=O)c4ccc(F)cc4)cc1c32 | 1.35
COc1ccc2c(c1)Cc1sc(NC(=O)c3ccc(OC)c(OC)c3)nc1-2 | -2.88
O=C1CC(Cc2ccccc2)C(=O)N1c1ccncc1 (stereo unspecified) | -0.5
CCO/C=N\C1=C(C#N)C(c2ccc(Cl)cc2)c2ccc3ccccc3c2O1 (stereo unspecified) | 3.89*
Oc1ccccc1C1=NN2C(C1)c1ccccc1OC2c1cccnc1 (stereo unspecified) | 12.3*
CC(=O)NNC(=O)CNC(=O)c1cc(C)cs1 | 0.57
CCn1c2c(c(=O)[nH]c1=O)C(c1ccc(C(C)(C)C)cc1)C1=C(N2)c2ccccc2C1=O (stereo unspecified) | 0
CC(C)NC(=O)NNC(=O)Cn1nnc(N2CCCC2)n1 | 0.58
Cc1ccc(-c2c(C)c(C)nc(N)c2C#N)o1 | -1.24
Cc1ccsc1CNCCSc1nnnn1C | 0.36
CSc1ccccc1NC(=O)c1cc2n(n1)C(C(F)(F)F)CC(c1ccc3c(c1)OCO3)N2 (stereo unspecified) | 0.83
CC1CC(C)CN(c2ccc(S(N)(=O)=O)cc2[N+](=O)[O-])C1 (stereo unspecified) | -1.13
COc1ccc(CNCc2cccnc2)c(OC)c1 | 24.5
SMILES | Dicer processing
O=C(CSC(=S)NNc1ccccc1)c1ccc(Cl)cc1 | 3.1*
O=C(O)CCSc1nnc(-c2cccnc2)o1 | -0.09
O=C(NNc1c(Cl)cc(Cl)cc1Cl)NC(=O)c1c(F)cccc1F | -0.54
Cn1c(=O)c(/C(N)=N/OC(=O)c2cccs2)cn(-c2ccccc2)c1=O | -1.93
C=CCn1c(N)cc(=O)nc1SCC(=O)Nc1ccccc1 | 0.4
CC(C)n1c(SCc2ccccc2F)nc2c1c(=O)n(C)c(=O)n2C | -0.32
CC1(C)Cc2c(c(N3CCCC3)nc3sc4c(N5CCOCC5)ncnc4c23)CO1 | -0.03
N#Cc1c(-c2ccc(Cl)cc2)nc(Nc2ccc(Cl)cc2)[nH]c1=O | 1.05
CC(C)(CCC(C)(C)N1C(=O)c2cccc3cccc(c23)C1=O)N1C(=O)c2cccc3cccc(c23)C1=O | 2.25
COc1ccc(S(=O)(=O)N2CCN(Cc3cc(OC)ccc3OC)CC2)cc1 | 0.59
O=c1c2c(nc(NCCCO)n1-c1ccccc1)-c1ccccc1CC21CCCCC1 | 4.32*
Cc1cc(Cl)cc(C)c1OCCn1ccnc1 | 1.18
CC(C)(C)NC(=S)N/N=C\c1[nH]ncc1Cl | 4.97*
CNS(=O)(=O)c1ccc(C)c(I)c1 | -0.17
CCn1c(NCc2cc(Cl)ccc2O)nc2ccccc21 | 3.02*
CS(=O)(=O)NCCSc1nnnn1-c1ccccc1 | -0.83
C=C(NCc1ccncc1)c1ccc(Cl)cc1 | -0.32
Cc1ccc(C(=O)/C=C/C=C/C=C/N(C)C)cc1 | 4.51*
Cc1cc(NC(=S)NCCO)ccc1F | -0.76
C/C(=N\O)c1ccn(S(=O)(=O)c2ccc(Cl)cc2)c1 | 0.09
Cc1ccc(C2CC(C(F)(F)F)n3ncc(C(=O)N4CCCCC4)c3N2)cc1 (stereo unspecified) | 3.01*
Cc1cccc(NS(=O)(=O)c2ccc3c4c(cccc24)C(=O)N3)c1C | -0.37
CCOC(=O)N1CCN(c2nc3c([nH]2)c(=O)n(C)c(=O)n3C)CC1 | 1.6
CC(C)OC(=O)Nc1ccc(Cl)cc1 | -0.57
CC(C)(C)NNC(=S)Nc1ccc(Cl)c(Cl)c1 | 1.77
SMILES | Dicer processing
Fc1cccc(Cl)c1Cn1nnc(-c2cc(C(F)(F)F)cc(C(F)(F)F)c2)n1 | 0.81
CCOC(=O)c1c(C)n(C)c2cc(-c3ccc(Cl)cc3)c(O)cc12 | 2.17
CCSc1nc2c(c(=O)n1C1CCOC(C)(C)C1)C1(CCCC1)Cc1ccccc1-2 (stereo unspecified) | 1.52
CCNc1nc(C(=O)O)nc(N2CCOCC2)n1 | 2.76
CNc1nnc(SCc2csc3ccccc23)s1 | 0.81
Cn1c(=O)c(/C=C/c2ccccc2)nc2ccccc21 | -0.3
COC(=O)C1=C(C)NC2=C(C(=O)CCC2)C1c1ccc(Br)cc1 (stereo unspecified) | -0.9
O=C1ON=C(c2ccccc2)/C1=C1\SC(C(=O)c2cccs2)=NN1c1ccc(Cl)cc1 | 2.6
O=C(CC1(O)C(=O)N(CCc2ccccc2)c2ccc(Br)cc21)c1cccs1 (stereo unspecified) | 3
